A short description of assay [1]: EMT-state selective cytotoxicity in co-culture – imaging, PC-3E GFP, TEM4-18 mCherry, primary screen (AID 1345086).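 For all read-outs here: cells exposed to compound for 72 h before imaging.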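 For red/green cell ratio (normalised): normalised mesenchymal count divided by normalised epithelial count so high means epithelial killing.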 As to conditions: PC-3E GFP / TEM4-18 mCherry co-culture, imaging cell counts, at 1 µM; for red/green cell ratio (normalised): actives lie on both sides, counts scaled to control wells, 1 = unselective.
Assay [2] can be described thus: yeast 75Q aggregation reduction – 75Q-TubU reporter (AID 1593). As to conditions: Yeast 75Q polyglutamine aggregation reporter.
Assay [3] can be described thus: restoration of touch response, mutant HTT neurons – whole organism, C. elegans mechanosensory neurons, N-terminal huntingtin (AID 1599). As to conditions: C. elegans polyQ-huntingtin mechanosensory neurons, stronger effect = higher value.
A short description of assay [4]: blockers of cytochrome c efflux from mitochondria – biochemical, purified mitochondria (AID 1603).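 Note: mouse liver mitochondria challenged with calcium chloride; signal normalized to the plate average as 100%.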 As to conditions: stronger effect = lower value.
Assay [5] can be described thus: polyglutamine aggregate formation blockers (AID 1604). As to conditions: polyglutamine-induced protein aggregation inhibition assay; stronger effect = higher value; tested at 2.5 µM.
Assay [6] is described as follows: glutamate transport activators, MN-1 cells, MN-1 cell line (AID 1612).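 Note: tested at 1 µM final; 0% = mean of DMSO vehicle wells on each plate; positive means more glutamate uptake than control and negative means less.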 As to conditions: MN-1 motor neuron cells, stronger effect = higher value.
Assay [7] is described as follows: 75Q-TubH aggregate inhibition, S. cerevisiae, yeast (AID 1616). As to conditions: S. cerevisiae 75Q-TubH polyglutamine aggregation suppression; stronger effect = higher value.
A short description of assay [8]: compounds altering circadian rhythm period length – cell-based, LOPAC library, luminescence reporter (AID 2774; call rule not given here;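 note: values are relative to mean of DMSO wells on each plate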). As to conditions: circadian reporter cells, at 7 µM, actives lie on both sides.
Assay [9] can be described thus: compounds altering Cy5-DNA-NS3h complex signal – biochemical, LOPAC1280, artefact control for HCV NS3 helicase inhibitor project (AID 687037; call rule not given here). As to conditions: Cy5-DNA-NS3h complex fluorescence interference counterscreen.
The subject of assay [10] is Aerobactin synthetase IucA (Klebsiella pneumoniae). Description: inhibition of K. pneumoniae IucA enzyme – biochemical, Tocris library, absorbance (AID 1345561; call rule not given here;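 note: 100% = enzyme without compound and 0% = no enzyme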). As to conditions: purified IucA enzyme assay, absorbance (OD) read-out; stronger effect = lower value;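 tested at 8 µM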.
A short description of assay [11]: viability loss with induced miR-34 in A549 – imaging, A549 dox-inducible miR-34, nuclei and caspase counts, primary screen (AID 1347080;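 active = compounds whose cell count with miR-34 switched on is under 0.7 times the count with it off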). As to conditions: A549 miR-34 inducible, Hoechst nuclei count, 48 h.
Assay [12] can be described thus: chitosan synthesis blockers in C. neoformans – flow cytometry, Cibacron Brilliant Red staining (AID 1347148; call rule not given here;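 note: compound exposure lasted three days at 37 degrees C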). As to conditions: Cryptococcus neoformans chitosan, stronger effect = lower value; at 10 µM unless noted.
[13] abbreviates: measured here: epithelial PC-3E GFP cell survival.
Where [14] appears, read: measured here: mesenchymal TEM4-18 mCherry cell survival.

Molecules are shown by their SMILES. “And” between values parts separate entries of the source, which are not always exact repeats. Equal entries are not always repeated. For part of these data: Measured potencies and affinities stand elsewhere. The source made the active and inactive calls.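 Rule for the calls, unless noted: active = compounds killing one labelled cell type while sparing the other, by normalised counts and ratio limits, not self-fluorescent; inactive = the rest.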

For orientation: remaining activity means the signal under treatment as a percentage of the control signal.

Consider `Nc1cc2ccccc2[nH]c1=O`, for which the red/green cell ratio (normalised) in assay [1] was 0.91 (inactive). Besides, the normalised cell number in assay [1] (setting [13]) turned out to be 1.14; in [1] (setting [14]), 1.04.

As to `CC(C)CCCC(C)C1CCC2C3CC[C@H]4CCCC[C@]4(C)C3CC[C@]12C` (stereo not given in full), the red/green cell ratio (normalised) in [1] was 0.9 (inactive). Besides, the normalised cell number came out at 1.1 in assay [1] (setting [13]) and 0.99 in [1] (setting [14]).

With `O=C(O)c1ccc([C@H](O)c2ccccc2)cn1`, the red/green cell ratio (normalised) in [1] is 1.05 (inactive). Moreover, the normalised cell number in assay [1] (setting [13]) stood at 1.03; in assay [1] (setting [14]), 1.09.

As for `C=C1C[C@]23C[C@@]1(O)CC[C@H]2[C@@]12C=C[C@H](O)[C@](C)(C(=O)O1)[C@H]2[C@@H]3C(=O)O`, the red/green cell ratio (normalised) in [1] was 1.1 (inactive). Further, the normalised cell number in assay [1] (setting [13]) was 0.93; in [1] (setting [14]) it was 1.02.

For the molecule `Cc1cc(O)c(C(=O)c2c(O)cccc2O)c(C(=O)O)c1`, the red/green cell ratio (normalised) in assay [1] was 0.99 (inactive). The normalised cell number in [1] (setting [13]) came to 1.15; in assay [1] (setting [14]), 1.14.

As for `Cc1cc2c(CO)cc(O)cc2o1`, the red/green cell ratio (normalised) in [1] is 1 (inactive). Further, the normalised cell number in [1] (setting [13]) and in [1] (setting [14]) was 0.92 in each case.

Regarding `CC1O[C@@H](Oc2c(-c3ccc(O)c(O)c3)oc3cc(O)cc(O)c3c2=O)[C@H](O)[C@H](O)[C@H]1O` (stereo not given in full), the red/green cell ratio (normalised) in assay [1] was 1.01 (inactive). In addition, the normalised cell number in assay [1] (setting [13]) amounted to 1.01; in [1] (setting [14]) it was 1.02.

For `O=C(O)CC1OCc2c(O)cccc21` (stereo not given), the red/green cell ratio (normalised) in [1] was 0.47 (inactive). Besides, the normalised cell number in [1] (setting [13]) is 0.95; in assay [1] (setting [14]), 0.44.

In the case of `O=C(NCC1O[C@@H](OC2C(NC(=O)OCc3ccccc3)C[C@@H](NC(=O)OCc3ccccc3)[C@H](OC3OC(COS(=O)(=O)O)[C@@H](OS(=O)(=O)O)[C@H](NC(=O)OCc4ccccc4)[C@H]3OS(=O)(=O)O)[C@H]2OS(=O)(=O)O)[C@H](OS(=O)(=O)O)[C@@H](OS(=O)(=O)O)C1OS(=O)(=O)O)OCc1ccccc1` (stereo not given in full), the red/green cell ratio (normalised) in assay [1] was 1.03 (inactive). In addition, the normalised cell number amounted to 0.88 in [1] (setting [13]) and 0.91 in assay [1] (setting [14]).

In assay [2], `C/C=C/CC(C)C(O)C1C(=O)NC(CC)C(=O)N(C)CC(=O)N(C)C(CC(C)C)C(=O)NC(C(C)C)C(=O)N(C)C(CC(C)C)C(=O)NC(C)C(=O)NC(C)C(=O)N(C)C(CC(C)C)C(=O)N(C)C(CC(C)C)C(=O)N(C)C(C(C)C)C(=O)N1C` (stereo not given) yielded a score of 1.51. Besides, the rescue above control in assay [3] worked out at 1.62. For the same molecule, the cytochrome c release ratio in [4] came out at 0.93. Moreover, the inhibition of aggregation in [5] came out at 77.8%. Besides, in [6], the glutamate uptake change was -28.6%. Besides, in [7], the aggregation suppression score was found to be 1.73. Besides, in assay [8], the period change is -0.005 h (inactive). For the same molecule, in [9], the fluorescence ratio (interference) was 0.9 (inactive). The red/green cell ratio (normalised) in assay [1] was 0.77 (inactive). Further, the values for the normalised cell number in assay [1] (setting [13]) and in assay [1] (setting [14]) were 0.27 and 0.21, respectively. Besides, in [10], the remaining activity is 111% (inactive). Besides, the fold change in assay [11] (stronger effect = lower value, cell number ratio, induced over uninduced) was 1.04 (inactive) and 1.06 (inactive) and 0.898 (inactive); in assay [11] (measured here: relative caspase fold change +Dox/-Dox), 1.1 and 0.674 and 2.07. Further, the fold fluorescence in assay [12] is 18.1 [at 41.6 µM] (inactive).

On to `CO[C@H]1OC2COC(c3ccccc3)OC2[C@H](OCc2ccccc2)[C@@H]1OCc1ccccc1` (stereo not given in full), for which the red/green cell ratio (normalised) in assay [1] was 1 (inactive). Moreover, the normalised cell number in assay [1] (setting [13]) and in assay [1] (setting [14]) was 1.15 each time.

The values above are taken from PubChem BioAssay.
